Results from PubChem BioAssay (NCATS).
Results filed as inconclusive are left out. A number with no mark means an inactive call. Active and inactive are the calls of the source. Calls come from the whole dose curve; as a rule, active = well fitted cell-killing curve with a large enough effect; inconclusive = small, poorly fitted or top-dose-only effect, or effect the other way; inactive = flat fitted curve, though single readings scatter.
% is set by controls: 0 for no effect and ±100 for the full control effect; potency is the fitted concentration of half-maximal effect.

Assay: Cell Viability - HUV-EC-C (AID 542); note: nearly all actives have a fitted effect of over 35% in size
Conditions: HUV-EC-C endothelial cell viability, qHTS; series mostly up to 92.2 µM; activity change, negative = cytotoxicity: at the top concentration
Description: NIH Chemical Genomics Center [NCGC]
NIH Molecular Libraries Screening Centers Network [MLSCN]
National Institutes of Environmental Health Sciences [NIEHS]
National Toxicology Program [NTP]
We have developed a 1536-well cell-based assay for quantitative high throughput screening (qHTS) against a number of cell lines to determine in vitro cytotoxicity of small molecules. This particular assay uses the HUV-EC-C cell line which is derived from normal human vascular endothelial cells.
NCGC Assay Protocol Summary:
The CellTiter-Glo luminescent cell viability assay (Promega) is a homogeneous method to measure the number of viable cells in culture. The end point readout of this assay is based on quantitation of intracellular ATP, an indicator of metabolic activity, using the luciferase reaction. Luciferase catalyzes the oxidation of beetle Luciferin to oxyluciferin and light in the presence of ATP. The luminescent signal is proportional to amount of ATP present.
Using the CellTiter-Glo luminescent cell viability assay, the amount of cellular ATP was measured in the HUV-EC-C cell line with complete culture medium following compound treatment for 40 hours. The assay was performed in opaque white Kalypsys 1536-well plates. In the screen, tamoxifen and doxorubicin were used as positive controls. Library compounds were measured for their ability to cause acute toxicity in the cell line, as reflected by a decrease in intracellular ATP levels, in a concentration-dependent manner. […] AC50 values were determined from concentration-response data modeled with the standard Hill equation.
qHTS protocol for CellTiter Glo HUV-EC-C cellular assay
[Step] [Parameter] [Value] [Description]
1. Reagent; 5 uL; 1000 HUV-EC-C cells/well
2. Time; 5 hr; 37 °C incubation
4. Controls; 23 nL; Tamoxifen 0.34 uM to 100 uM & Doxorubicin 0.02 nM to 100 uM
5. Time; 40 hr; 37 °C incubation
6. Reagent; 5 uL; CellTiter Glo reagent
7. Time; 20 min; Room Temperature
8. Detection; Luminescence; Viewlux plate reader
Keywords: cell viability, cytotoxicity, HUV-EC-C cell line, luminescence, NTPHTS, NTPHTS_NCGC, NIEHS, EPA, DSSTox, MLSMR, MLSCN, NIH Roadmap, qHTS, NCGC
In the case of `O=C(N[C@H](CO)[C@H](O)c1ccc([N+](=O)[O-])cc1)C(Cl)Cl`, the “activity change, negative = cytotoxicity” value is reported as 21.7%. For `CC(=O)Oc1ccccc1C(=O)Nc1ncc([N+](=O)[O-])s1`, the Potency was 31.6 µM (active). For `NNC(=O)c1ccncc1`, the “activity change, negative = cytotoxicity” value was 9.07%. For `O=C(O)c1cc(=O)[nH]c(=O)[nH]1`, the “activity change, negative = cytotoxicity” value was -5.97%. For `NC(N)=NC(N)=NCCc1ccccc1`, the “activity change, negative = cytotoxicity” value was 2.15%. In the case of `Cc1nnc(NS(=O)(=O)c2ccc(N)cc2)s1`, the “activity change, negative = cytotoxicity” value is reported as 0.309%. For `Cc1ccnc2c1NC(=O)c1cccnc1N2C1CC1`, the “activity change, negative = cytotoxicity” value was 4.2%. With `CC1=NN(c2ccccc2)C(=O)C1` the “activity change, negative = cytotoxicity” value was 3.64%. With `CC[C@H](C)C(=O)O[C@H]1C[C@@H](C)C=C2C=C[C@H](C)[C@H](CC[C@@H]3C[C@@H](O)CC(=O)O3)[C@H]21` the “activity change, negative = cytotoxicity” value was -17.3%. In the case of `C[C@]12C=CC(=O)C=C1CC[C@@H]1[C@@H]2C(=O)C[C@@]2(C)[C@H]1CC[C@]2(O)C(=O)CO`, the “activity change, negative = cytotoxicity” value is reported as 8.39%. In the case of `Cc1ncc([N+](=O)[O-])n1CCO`, the “activity change, negative = cytotoxicity” value is reported as 5.58%. With `CC(=O)[C@H]1CC[C@H]2[C@@H]3CCC4=CC(=O)CC[C@]4(C)[C@H]3CC[C@]12C` the Potency was “inactive”. For `CCc1cc(C(N)=S)ccn1`, the “activity change, negative = cytotoxicity” value was -5.54%. In the case of `Cc1noc(NS(=O)(=O)c2ccc(N)cc2)c1C`, the “activity change, negative = cytotoxicity” value is reported as 2.82%. For `CN(C)c1ccc(C(=C2C=CC(=[N+](C)C)C=C2)c2ccc(N(C)C)cc2)cc1`, the Potency was 3.98 µM (active). For `COc1ccc2cc3[n+](cc2c1OC)CCc1cc2c(cc1-3)OCO2`, the “activity change, negative = cytotoxicity” value was -13.3%. For `Cc1cc(NS(=O)(=O)c2ccc(N)cc2)no1`, the “activity change, negative = cytotoxicity” value was 3.95%.
